Results on 7 sequences are retold here after paper PMC7862700, “An all-to-all approach to the identification of sequence-specific readers for epigenetic DNA modifications on cytosine”.

Assay in all cases: DAPPL (digital affinity profiling via proximity ligation, sequencing); 10 mM Tris-HCl pH 7.5, 50 mM NaCl, 1 mM DTT, 4% glycerol, room temperature, 30 min; GST-TFs on glutathione beads, 16-mer random dsDNA library, 0.1% formaldehyde crosslink after washing; high values mean tight binding
Common to all, as to conditions: protein: recombinant; tags: N-terminal GST; dsDNA, one strand shown

For test [1], the target named is T1, FEV (Homo sapiens, UniProt Q99581 1-238).
T1 sequence: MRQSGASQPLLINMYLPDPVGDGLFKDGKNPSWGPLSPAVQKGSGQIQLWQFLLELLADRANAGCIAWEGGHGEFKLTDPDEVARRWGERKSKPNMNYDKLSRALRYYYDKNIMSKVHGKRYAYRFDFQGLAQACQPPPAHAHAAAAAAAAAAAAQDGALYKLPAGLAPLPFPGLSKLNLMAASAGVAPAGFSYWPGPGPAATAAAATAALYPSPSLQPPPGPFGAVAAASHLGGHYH
Summed up:
(§1)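 Binding signal is given per hexamer as its read frequency for a factor divided by its frequency in the tag-only sample. GST-fused human transcription factors were expressed in yeast, captured on glutathione beads, barcoded with DNA and pooled with that sample, then incubated with 200 nmole of a 16-mer random double-stranded DNA library in Tris/NaCl/DTT/glycerol buffer for 30 min at room temperature. The pools were then washed, crosslinked, proximity-ligated, amplified by PCR and sequenced on an Illumina NextSeq500.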

In test [2] the target is ETV5 (Homo sapiens, UniProt P41161 1-510). Summed up: as §1
ETV5, sequence (P41161 whole entry): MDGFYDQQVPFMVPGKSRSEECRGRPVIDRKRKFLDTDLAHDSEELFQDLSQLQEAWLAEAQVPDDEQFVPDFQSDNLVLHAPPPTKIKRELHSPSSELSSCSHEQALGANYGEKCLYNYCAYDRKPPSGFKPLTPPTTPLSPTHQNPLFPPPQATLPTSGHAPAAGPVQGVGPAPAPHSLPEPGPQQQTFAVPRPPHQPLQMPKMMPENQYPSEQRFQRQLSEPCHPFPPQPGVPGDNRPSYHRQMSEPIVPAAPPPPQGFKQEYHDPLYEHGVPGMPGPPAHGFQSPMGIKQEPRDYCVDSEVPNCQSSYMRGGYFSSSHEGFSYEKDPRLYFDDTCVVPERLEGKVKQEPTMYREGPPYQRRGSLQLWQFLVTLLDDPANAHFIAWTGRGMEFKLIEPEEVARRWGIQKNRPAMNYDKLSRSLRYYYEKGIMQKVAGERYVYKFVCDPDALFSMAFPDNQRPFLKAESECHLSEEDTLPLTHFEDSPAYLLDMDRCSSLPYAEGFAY
The target of test [3] is T2, SPIC (Homo sapiens, UniProt Q8N5J4 1-248).
T2 sequence: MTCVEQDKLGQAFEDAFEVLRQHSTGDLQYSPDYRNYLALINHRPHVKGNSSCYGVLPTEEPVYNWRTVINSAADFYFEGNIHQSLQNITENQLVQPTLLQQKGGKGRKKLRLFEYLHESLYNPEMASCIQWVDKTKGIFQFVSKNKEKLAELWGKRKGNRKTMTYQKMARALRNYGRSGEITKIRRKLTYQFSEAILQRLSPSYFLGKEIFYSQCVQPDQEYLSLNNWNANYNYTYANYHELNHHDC
The method in brief: as §1

The target of test [4] is ELF4 (Homo sapiens, UniProt Q99607 1-663). The method in brief: as §1
ELF4, sequence (Q99607 whole entry): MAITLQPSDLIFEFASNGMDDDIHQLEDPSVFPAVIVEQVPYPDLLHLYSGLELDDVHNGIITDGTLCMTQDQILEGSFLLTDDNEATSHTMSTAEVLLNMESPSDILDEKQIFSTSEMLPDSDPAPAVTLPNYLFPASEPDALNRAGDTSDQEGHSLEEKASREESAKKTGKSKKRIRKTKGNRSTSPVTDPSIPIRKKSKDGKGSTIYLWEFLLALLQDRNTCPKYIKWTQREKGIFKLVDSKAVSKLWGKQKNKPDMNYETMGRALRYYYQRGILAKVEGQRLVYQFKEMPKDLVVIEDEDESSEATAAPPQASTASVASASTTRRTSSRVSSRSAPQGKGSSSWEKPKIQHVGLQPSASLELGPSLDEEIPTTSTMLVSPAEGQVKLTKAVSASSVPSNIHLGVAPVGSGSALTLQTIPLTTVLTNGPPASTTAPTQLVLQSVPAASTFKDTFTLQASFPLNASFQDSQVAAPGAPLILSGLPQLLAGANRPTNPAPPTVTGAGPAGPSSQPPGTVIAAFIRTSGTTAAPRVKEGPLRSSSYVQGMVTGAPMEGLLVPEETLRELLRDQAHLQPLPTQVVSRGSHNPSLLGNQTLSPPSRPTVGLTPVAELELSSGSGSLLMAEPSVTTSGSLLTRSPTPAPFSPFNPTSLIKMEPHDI
Test [5] has as its target T3, ELK4 (Homo sapiens, UniProt P28324-2 1-405).
T3 sequence: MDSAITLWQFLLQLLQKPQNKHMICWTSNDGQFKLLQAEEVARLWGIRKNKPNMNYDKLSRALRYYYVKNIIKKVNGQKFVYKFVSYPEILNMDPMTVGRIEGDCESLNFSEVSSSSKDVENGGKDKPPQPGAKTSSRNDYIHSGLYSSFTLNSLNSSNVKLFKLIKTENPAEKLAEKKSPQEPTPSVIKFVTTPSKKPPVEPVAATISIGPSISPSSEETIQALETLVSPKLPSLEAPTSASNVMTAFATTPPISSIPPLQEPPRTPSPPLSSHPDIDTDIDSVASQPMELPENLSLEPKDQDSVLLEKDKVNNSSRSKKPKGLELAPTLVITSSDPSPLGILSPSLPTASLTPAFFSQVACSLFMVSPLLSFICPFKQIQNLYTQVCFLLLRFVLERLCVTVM
The method in brief: as §1

The target of test [6] is T4, ETV2 (Homo sapiens, UniProt O00321 1-342).
T4 sequence: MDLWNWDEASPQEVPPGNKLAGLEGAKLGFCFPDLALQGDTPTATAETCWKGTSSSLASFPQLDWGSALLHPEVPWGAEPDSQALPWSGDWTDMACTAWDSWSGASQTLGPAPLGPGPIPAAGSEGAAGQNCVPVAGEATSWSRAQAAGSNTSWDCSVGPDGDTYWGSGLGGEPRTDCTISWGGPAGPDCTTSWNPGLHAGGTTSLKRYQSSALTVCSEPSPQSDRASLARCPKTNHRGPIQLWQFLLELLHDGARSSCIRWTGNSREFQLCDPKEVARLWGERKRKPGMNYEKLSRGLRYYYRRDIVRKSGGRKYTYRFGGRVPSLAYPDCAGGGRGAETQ
The method in brief:
as §1

Test [7] has as its target T5, ELF3 (Homo sapiens, UniProt P78545 1-371).
T5 sequence: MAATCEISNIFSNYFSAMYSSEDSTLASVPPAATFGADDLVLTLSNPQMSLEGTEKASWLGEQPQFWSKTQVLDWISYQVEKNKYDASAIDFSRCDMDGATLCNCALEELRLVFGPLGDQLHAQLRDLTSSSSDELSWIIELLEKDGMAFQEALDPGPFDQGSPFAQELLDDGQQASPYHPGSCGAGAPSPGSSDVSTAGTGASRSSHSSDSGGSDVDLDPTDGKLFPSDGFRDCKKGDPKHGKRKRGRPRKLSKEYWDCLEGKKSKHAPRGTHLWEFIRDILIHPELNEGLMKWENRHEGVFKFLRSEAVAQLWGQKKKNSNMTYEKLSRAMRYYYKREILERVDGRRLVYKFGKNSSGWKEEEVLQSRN
The method in brief: as §1

The target in test [8] is CRX (Homo sapiens, UniProt O43186 1-299). Summed up: as §1
CRX, sequence (O43186 whole entry): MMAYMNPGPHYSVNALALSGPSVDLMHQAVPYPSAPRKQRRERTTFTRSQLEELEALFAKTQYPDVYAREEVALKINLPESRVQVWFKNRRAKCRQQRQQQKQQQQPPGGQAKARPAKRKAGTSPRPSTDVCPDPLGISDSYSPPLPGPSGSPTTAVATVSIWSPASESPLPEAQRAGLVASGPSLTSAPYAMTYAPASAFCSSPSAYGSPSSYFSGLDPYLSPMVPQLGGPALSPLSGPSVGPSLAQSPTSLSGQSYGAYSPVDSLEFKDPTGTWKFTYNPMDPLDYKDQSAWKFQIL
In test [9] the target is ETV1 (Homo sapiens, UniProt P50549 1-477). Summed up:
as §1

ETV1, sequence (P50549 whole entry): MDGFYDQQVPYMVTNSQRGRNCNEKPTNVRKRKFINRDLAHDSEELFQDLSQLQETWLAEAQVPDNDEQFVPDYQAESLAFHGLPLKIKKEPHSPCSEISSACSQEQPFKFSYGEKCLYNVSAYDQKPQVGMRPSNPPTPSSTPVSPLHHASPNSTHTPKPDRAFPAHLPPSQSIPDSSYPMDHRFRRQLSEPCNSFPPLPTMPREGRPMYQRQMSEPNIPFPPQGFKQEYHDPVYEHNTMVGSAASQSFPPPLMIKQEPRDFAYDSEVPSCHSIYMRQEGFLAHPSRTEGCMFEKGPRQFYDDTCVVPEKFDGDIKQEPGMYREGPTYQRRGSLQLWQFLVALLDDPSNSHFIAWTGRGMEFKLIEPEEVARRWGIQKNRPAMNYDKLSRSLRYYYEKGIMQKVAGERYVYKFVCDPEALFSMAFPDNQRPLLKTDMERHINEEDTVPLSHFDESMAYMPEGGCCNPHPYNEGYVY

On to ATACGT, for which the binding signal is 1.11 fold enrichment (6-mer frequency, TF over GST control) in test [1]; 1.13 fold enrichment (6-mer frequency, TF over GST control) in [2]; 1.09 fold enrichment (6-mer frequency, TF over GST control) in [3]; 1.08 fold enrichment (6-mer frequency, TF over GST control) in test [4]; 1.15 fold enrichment (6-mer frequency, TF over GST control) in [5]; 1.04 fold enrichment (6-mer frequency, TF over GST control) in [6]. Besides, the binding signal in [7] is 1.1 fold enrichment (6-mer frequency, TF over GST control); in test [8], 1.01 fold enrichment (6-mer frequency, TF over GST control); in [9] it was 1.13 fold enrichment (6-mer frequency, TF over GST control).
For the sequence CCCCTG, the binding signal in [1] was 1.18 fold enrichment (6-mer frequency, TF over GST control); in [2], 1.22 fold enrichment (6-mer frequency, TF over GST control); in test [3], 1.16 fold enrichment (6-mer frequency, TF over GST control); in test [4], 1.21 fold enrichment (6-mer frequency, TF over GST control); in test [5] it was 1.46 fold enrichment (6-mer frequency, TF over GST control); in test [6] it was 1.03 fold enrichment (6-mer frequency, TF over GST control). Besides, the binding signal in test [7] is 1.21 fold enrichment (6-mer frequency, TF over GST control); in test [8], 1.07 fold enrichment (6-mer frequency, TF over GST control); in test [9], 1.24 fold enrichment (6-mer frequency, TF over GST control).
Take TCACCC: the binding signal in test [1] was 1.15 fold enrichment (6-mer frequency, TF over GST control); in test [2], 1.18 fold enrichment (6-mer frequency, TF over GST control); in [3], 1.13 fold enrichment (6-mer frequency, TF over GST control); in test [4] it was 1.21 fold enrichment (6-mer frequency, TF over GST control); in [5], 1.16 fold enrichment (6-mer frequency, TF over GST control); in test [6], 1.01 fold enrichment (6-mer frequency, TF over GST control). The binding signal is 1.16 fold enrichment (6-mer frequency, TF over GST control) in test [7]; 1.02 fold enrichment (6-mer frequency, TF over GST control) in test [8]; 1.18 fold enrichment (6-mer frequency, TF over GST control) in test [9].
In the case of GGTCTA, the binding signal in test [1] was 1.06 fold enrichment (6-mer frequency, TF over GST control); in [2] it was 1.11 fold enrichment (6-mer frequency, TF over GST control); in [3], 1.09 fold enrichment (6-mer frequency, TF over GST control); in [4], 1.11 fold enrichment (6-mer frequency, TF over GST control); in test [5] it was 1.04 fold enrichment (6-mer frequency, TF over GST control); in test [6] it was 1.06 fold enrichment (6-mer frequency, TF over GST control). Further, the binding signal in test [7] is 1.01 fold enrichment (6-mer frequency, TF over GST control); in test [8], 1.01 fold enrichment (6-mer frequency, TF over GST control); in [9] it was 1.05 fold enrichment (6-mer frequency, TF over GST control).
TCATGC: the binding signal in test [1] is 1.14 fold enrichment (6-mer frequency, TF over GST control); in test [2], 1.09 fold enrichment (6-mer frequency, TF over GST control); in test [3], 1.11 fold enrichment (6-mer frequency, TF over GST control); in [4] it was 1.18 fold enrichment (6-mer frequency, TF over GST control); in test [5], 1.27 fold enrichment (6-mer frequency, TF over GST control); in [6], 1.31 fold enrichment (6-mer frequency, TF over GST control). The binding signal in test [7] was 1.18 fold enrichment (6-mer frequency, TF over GST control); in [8], 1.03 fold enrichment (6-mer frequency, TF over GST control); in test [9] it was 1.17 fold enrichment (6-mer frequency, TF over GST control).
Consider TGCTGA, for which the binding signal in test [2] was 1.07 fold enrichment (6-mer frequency, TF over GST control); in test [3], 1.18 fold enrichment (6-mer frequency, TF over GST control); in test [4] it was 1.15 fold enrichment (6-mer frequency, TF over GST control); in test [5] it was 1.11 fold enrichment (6-mer frequency, TF over GST control); in test [6], 1.15 fold enrichment (6-mer frequency, TF over GST control); in test [7], 1.09 fold enrichment (6-mer frequency, TF over GST control). The binding signal is 1.04 fold enrichment (6-mer frequency, TF over GST control) in test [8] and 1.12 fold enrichment (6-mer frequency, TF over GST control) in test [9].
As to TTGTTG, the binding signal in [1] was 1.01 fold enrichment (6-mer frequency, TF over GST control); in test [2] it was 1.08 fold enrichment (6-mer frequency, TF over GST control); in [3], 1.19 fold enrichment (6-mer frequency, TF over GST control); in test [4] it was 1.21 fold enrichment (6-mer frequency, TF over GST control); in test [5], 1.19 fold enrichment (6-mer frequency, TF over GST control); in [6], 1.09 fold enrichment (6-mer frequency, TF over GST control). For the same sequence, the binding signal in [7] was 1.15 fold enrichment (6-mer frequency, TF over GST control); in [8], 1.09 fold enrichment (6-mer frequency, TF over GST control); in [9], 1.21 fold enrichment (6-mer frequency, TF over GST control).
